Hsp70 activator: Hsp70 transcriptional activation, primary screen; activation, % at 10 µM; HeLa Hsp70 promoter luciferase reporter, luminescence; scaled: vehicle 0, proteasome-inhibitor control 100%; AID 1203; 0.04% of 200,000 active;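 active = activation above the mean across all tested compounds plus 3 SD, cutoff set per campaign, cut at about 5.5% in these data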;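 also: 100% = MG132 at 30 µM as the positive control and 0% = DMSO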
HSF-1 act: increases HSF-1 driven luciferase reporter signal; NIH3T3-HGL HSF-1 luciferase reporter, MG132, 8 h; 100% = twice DMSO control signal; activation, % at 9 µM; 1.7% of 300,000 active;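 active = mean replicate activation of at least 50% with a set share of replicates each reaching 50%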;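 also: 0% = median of the neutral control wells and 100% = twice that signal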
TNF death inh: TNF-alpha cell death inhibition in Jurkat FADD-/- cells | Jurkat FADD-/- TNF necroptosis rescue, ATP luminescence, 24 h; 0 = TNF only, 100 = no-TNF cells | AID 463075 | activation (protection from cell death), % at 10 µM | 0.068% of 220,000 active;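 active = activation, meaning protection from cell death, of at least 50% relative to plate controls; inactive = activation below 50%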;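 also: necroptosis triggered by 40 ng/mL TNF-alpha added together with compound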
zVAD death inh: L929 zVAD cell death inhibition; L929 zVAD necroptosis rescue, ATP luminescence, 24 h; with zVAD 60 µM; viability rescue, % at 10 µM; 0.38% of 220,000 active; AID 1377;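 active = activation, scaled between plate controls, above about 75%, limit read from the data; inactive = activation under that limit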;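 also: 0% = zVAD with DMSO and 100% = DMSO alone without zVAD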
The depositor's hits bear a star; nt = no result shown. An excerpt weighted towards active compounds, which were near 1.9% of everything screened.

SMILES | Hsp70 activator | HSF-1 act | TNF death inh | zVAD death inh
Cc1ccc(C(=O)N/C(=C\c2ccco2)C(=O)NCCN2CCOCC2)cc1 | nt | -24 | nt | nt
O=C(CSc1nnc(-c2ccc(Br)cc2)o1)N1CCN(C(=O)c2ccco2)CC1 | 0 | 26 | 0 | 6
CCOC(=O)c1c(-c2ccc(C)o2)csc1NC(=S)NC(=O)N(C)C | 0 | 56* | -7 | 0
Cc1cccc(NC(=O)c2cc3ccccc3oc2=O)c1 | nt | 30 | nt | nt
NC(=O)N/N=C/c1ccccc1OC(=O)c1cc2ccccc2oc1=O | nt | 34 | nt | nt
CC(=O)/C(=N/Nc1ccc(Br)cc1)Sc1cccc2cccnc12 | 0 | 67* | -2 | 0
O=C(/C=C/c1cccc([N+](=O)[O-])c1)NC(=S)Nc1ccc(CN2CCOCC2)cc1 | 0 | 136* | 1 | 0
Cc1ccc2oc(C(Cl)(Cl)Cl)cc(=O)c2c1 | 0 | 52* | -24 | 0
COc1ccc(-c2nc3cc(NC(=O)Cc4ccc(OC)c(OC)c4)ccc3o2)cc1 | 1 | 8 | 0 | 89*
CCOC(=O)Cc1csc(NC(=O)C2CCCN(S(=O)(=O)c3cnc[nH]3)C2)n1 (centres undefined) | 0 | nt | 1 | 1
CCCn1cnc2cc(NCc3ccc(Br)cc3)ccc21 | nt | 38 | nt | nt
Clc1c(CSc2nc3ccccc3o2)nc2sccn12 | 0 | 103* | -1 | -1
COc1ccc(C(CC(=O)Nc2nccs2)n2cccc2)cc1 (centres undefined) | 0 | 58* | 4 | 3
Cc1ccc(/C=N/NC(=O)c2cccc(S(=O)(=O)Nc3ccccc3Cl)c2)o1 | 0 | 66* | 2 | 1
CCCn1c(SCC(=O)Nc2cc(S(=O)(=O)N(C)C)ccc2OC)n[nH]c1=O | 0 | -7 | -1 | 3
N#CC1=C(N)Oc2n[nH]c(-c3ccc(F)cc3)c2C1c1ccncc1 (centres undefined) | 0 | 67* | -1 | 1
Cc1cccc(OCC(=O)O/N=C(\N)c2ccccn2)c1C | 0 | 13 | -1 | 0
Cc1sc2nc(C3CC3)nc(SCC(=O)N3CCCc4ccccc43)c2c1C | 0 | -2 | 2 | 0
COc1cc(Cl)ccc1OCc1cc(C(=O)N2C[C@H]3CC[C@H]2C3)no1 | nt | 47 | nt | nt
COc1ccc(Nc2nnc(-c3ccc(N4CCOCC4)c([N+](=O)[O-])c3)c3ccccc23)cc1 | 0 | nt | -16 | 82*
O=C(NS(=O)(=O)Nc1ccc(Br)cn1)c1c[nH]c2ccccc12 | nt | -4 | nt | nt
NC(=S)N/N=C/c1ccc(C23CC4CC(CC(C4)C2)C3)cc1 | nt | -7 | nt | nt
O=C(COC(=O)c1ccccc1O)Nc1cc([N+](=O)[O-])ccc1Cl | nt | -11 | 2 | 0
Cc1cccc(NC(=O)CSc2nnc(-c3ccco3)c(-c3ccco3)n2)c1C | 0 | 89* | -2 | 0
Cc1nc(NC(=O)c2ccco2)sc1C(=O)O | nt | 5 | nt | nt
SMILES | Hsp70 activator | HSF-1 act | TNF death inh | zVAD death inh
CCOC(=O)C1=C(C)NC(=O)NC1/C=C/c1ccccc1OC (centres undefined) | 0 | 23 | 0 | 1
COc1ccc(CN(C(=O)c2cc3ccccc3oc2=O)C2CCS(=O)(=O)C2)cc1OC (centres undefined) | nt | 56* | nt | nt
CC1CCCN(C(=S)Nc2ccc(Nc3ccccc3)cc2)C1 (centres undefined) | 0 | 93* | 0 | 1
Cc1nnc(N/N=C/c2ccccc2O)n1N | 0 | 71* | 0 | 1
CCC1(C)CC2(CCCN(CCC(=O)c3ccccc3)C2)CCO1 (centres undefined) | 0 | 2 | -5 | -1
O=C1CC(c2ccco2)CC(O)=C1C=Nc1cc(Cl)ccc1O (centres undefined) | -1 | 69* | -3 | 0
Clc1ccc(-c2csc(Nc3ccccc3)[n+]2Cc2ccco2)c(Cl)c1 | 0 | 92* | -3 | 5
CC1CCN(CC(O)COc2ccc(-c3ccccc3)cc2)CC1 (centres undefined) | nt | -24 | nt | nt
O=C(Cc1ccccc1)N/N=C/c1cc(Br)c(Br)o1 | 0 | 80* | 1 | 0
COc1cccc(NC(=O)C(=O)NCC2CCCN2S(=O)(=O)c2ccccc2)c1 (centres undefined) | nt | 56* | nt | nt
Cc1ccc(NC(=O)c2cccs2)cc1NC(=O)c1cccc(F)c1 | nt | 58* | nt | nt
Cc1cc(C)c(S(=O)(=O)N2CCC(C(=O)NCc3ccco3)CC2)c(C)c1 | 0 | 54* | 0 | -1
COc1ccc(S(=O)(=O)N(CC(=O)N2CCCCCC2)c2ccccc2OC)cc1 | nt | -10 | nt | nt
COc1ccc(OC)c(/C=N/NC(=O)c2ccc(N(C)S(=O)(=O)c3ccccc3)cc2)c1 | 0 | 30 | 0 | 3
O=C(/C=C/c1ccc(Cl)cc1Cl)N(Cc1ccccc1)C1CCS(=O)(=O)C1 (centres undefined) | 1 | 52* | 3 | 0
CCc1ccc(NC(=O)c2cc(-c3ccco3)on2)cc1 | 0 | 80* | -5 | 0
O=C1CC(c2ccccc2)CC(O)=C1C=Nc1ccccc1 (centres undefined) | 0 | 119* | -2 | -2
O=C(NC1CC2CCC(C1)N2Cc1ccccc1)c1ccccc1Cl (centres undefined) | nt | 2 | nt | nt
CCOC(=O)N1CCN(Cc2c(NC(=O)c3ccco3)sc(C)c2C)CC1 | 0 | 99* | 1 | 2
Cc1ccc(CC(=O)O/N=C(\N)c2ccccn2)cc1 | nt | 45 | nt | nt
CC(C)(C)OC(=O)N[C@@H](Cc1ccccc1)c1nnc(SCC(=O)c2ccc(Cl)cc2)o1 | 0 | 55* | -1 | 0
COc1ccc(-c2nc(-c3ccc(O)cc3O)cs2)cc1OC | 0 | 68* | 5 | 68
S=C(NCc1cccs1)Nc1cccc2ccccc12 | 0 | 56* | -12 | -2
O=[N+]([O-])c1cc(/C=N/Nc2nc3ccccc3[nH]2)c(O)cc1O | 0 | 305* | -11 | 8
COc1ccc(OCc2cc(C(=O)N(C)CC3CCCCO3)no2)c(Cl)c1 (centres undefined) | nt | 36 | nt | nt
SMILES | Hsp70 activator | HSF-1 act | TNF death inh | zVAD death inh
Cc1cccc(Nc2nc(-c3ccc(F)c(C)c3)cs2)n1 | nt | 67* | nt | nt
c1ccc(Nc2nc(-c3ccccn3)cs2)cc1 | 0 | 41 | -3 | 0
COC(=O)Nc1ccc(S(=O)(=O)N2CCC(C(=O)N3CCCC(C)C3)CC2)cc1 (centres undefined) | 0 | 69* | 0 | 6
Cc1nc(C)c(-c2ccc(SCC(=O)Nc3cccc(Cl)c3C)nn2)s1 | nt | -50 | nt | nt
CC1CCN(S(=O)(=O)c2nnc(NC(=O)c3cccc(Cl)c3)s2)CC1 | nt | -6 | nt | nt
CCOc1ccccc1NC(=O)COC(=O)CCOc1cc(C)ccc1C | nt | -13 | nt | nt
Cc1ccc(CNC(=O)C2CCCN(S(=O)(=O)N3CC(C)CC(C)C3)C2)cc1 (centres undefined) | nt | 9 | nt | nt
Cc1cccc(Oc2nc3ccccn3c(=O)c2/C=C(\C#N)C(=O)NC2CCS(=O)(=O)C2)c1 (centres undefined) | 0 | 34 | -1 | 0
CC(C)c1ccc(NC(=O)CN2C(=O)NC3(CCCC3)C2=O)cc1 | nt | 32 | nt | nt
COc1cccc(CNCc2ccc(SC)cc2)c1OC | 0 | 0 | -1 | 0
Cc1ccc(S(=O)(=O)c2nc(S(=O)(=O)c3ccccc3)sc2N2CCN(C)CC2)cc1 | nt | 8 | nt | nt
Cc1ccc(-c2cnn(-c3cccc([N+](=O)[O-])c3)c2N)cc1 | 0 | 60* | -3 | 0
COc1ccc(CC(=O)NCC(=O)Nc2ccccc2Br)cc1 | nt | 56* | nt | nt

Screening data (PubChem)
